Among the data in PubChem BioAssay AID720541 (National Center for Advancing Translational Sciences (NCATS), 2013) are Potency values, retold here.

Hit rate of the full screen: of about 1,300 compounds, about 420 (32%) were called active. Inconclusive results (about 32%) are left out. Calls come from the whole dose curve; as a rule, active = well fitted inhibition curve with a large enough effect; inconclusive = small, poorly fitted or top-dose-only effect; inactive = no such curve, though single readings can be large or run the other way. The list shows a part of the results. Entries that show only a call come without a potency.
Potency is the fitted concentration of half-maximal effect.

The experiment concerns the target C-terminal-binding protein 1 (Homo sapiens) (UniProt Q13363). The experiment is described as follows: qHTS for Inhibitors of the Phosphatase Activity of Eya2: Carboxyl-terminal binding protein (CtBP) Counterscreen for Cherry-picked Compounds. Note: nearly all actives have a fitted effect of over 65% in size. Particulars: purified protein-protein binding, AlphaScreen, 3 h; series mostly up to 46.1 µM. From the text: The Eya protein family is an essential co-activator of the Six1 transcription factor. Six1 is a developmental gene that is abnormally re-expressed in a large percentage of breast cancers. This over-expression plays a causal role in the initiation and metastatic development of breast cancers. The Eya family of protein is also found to contain a unique HAD phosphatase domain with protein tyrosine phosphatase activity which can potentially play a role in Six1-mediated breast tumorigenesis. Recently, Eya2 is found to dephosphorylate the histone variant H2AX and direct cells towards DNA repair instead of apoptosis in the event of DNA damage.
A 1536 well format, fluorescence based qHTS assay was developed and used to target the phosphatase activity of Eya2 (AID 488837). In addition, a CtBP counterscreen was developed using the AlphaScreen technology to evaluate compound selectivity to target […]. The data herein reports the activity of the cherry-picked compounds against the CtBP AlphaScreen. Compounds that are active or have > 100 fold selectivity vs. the Eya2 activity were excluded for further characterization. Inactivity is the desired outcome for the CtBP counterscreen.
NIH Chemical Genomics Center [NCGC]
NIH Molecular Libraries Probe Centers Network [MLPCN]
Assay Submitter (PI): Rui Zhao, University of Colorado Denver
Four microliters of reagent (25 nM GST-E1A, 25 nM CtBP-6x HIS) was dispensed in a 1536 well Greiner plates. Twenty-three nanoliter of test compounds (final concentration of 2.5 nM - 46 uM) and positive control E1A peptide inhibitor (final concentration of 0.14 nM - 4.6 uM) were added to the plates using the Kalypsys pintool equipped with a 1536 pin head. The plates was then incubated at room temperature for 2 hours followed by addition of 1 uL Alpha bead donor / acceptor mix (20 ug/mL final concentration). The assay plates were incubated for additional 1 hour at room temperature and protected from light. The AlphaScreen signal was obtained using the PerkinElmer EnVision plate reader using the 680 nm excitation and 520 - 620 nm emission filters. The data was normalized to the E1A peptide inhibitor for maximum inhibition and DMSO treated wells as negative control.
(In general: Quantitative high-throughput screening tests each substance at several concentrations.)
On to `O=C(O)c1ccc(Nc2cnc3ccccc3n2)cc1`, for which the Potency result is “inactive”. As for `CN(C)c1ccc(C(=C2C=CC(=[N+](C)C)C=C2)c2c(O)c(S(=O)(=O)[O-])cc3cc(S(=O)(=O)O)ccc23)cc1`, the figure is 9.53 µM (active); as for `O=C(NN1C(=O)/C(=C/C=C/c2ccco2)SC1=S)c1ccncc1`, 12 µM (active). As for `N#Cc1ccc(CSc2nnc(-c3c[nH]c4ccccc34)n2-c2ccccc2)cc1`, the entry is “inactive”; as for `CN(C)c1ccc(/C=C2\C(Cl)=Cc3ccccc32)cc1`, 6.75 µM (active); as for `CC(=O)N1CCCc2cc(S(=O)(=O)N3CCCC(C(=O)N4CCN(c5cc(C)ccc5C)CC4)C3)ccc21` (configuration not stated), “inactive”. As for `COc1ccc(S(=O)(=O)N2CCOCC2)cc1C(=O)Nc1cccc(C(=O)NC2CC2)c1`, the figure is 15.1 µM (active). Turning to `Cc1ccc(S(=O)(=O)N2CCOCC2)cc1NC(=O)CSc1nnc2cc(C)c3ccccc3n12`, the Potency was 13.5 µM (active). Regarding `O=c1cc2oc3cc(O)c(O)cc3c(-c3ccccc3[N+](=O)[O-])c-2cc1O`, the Potency is 9.53 µM (active). As for `CCc1nnc(NS(=O)(=O)c2ccc(NCc3cc(Cl)cc(Cl)c3O)cc2)s1`, the Potency is 4.26 µM (active). Next, `Cc1nn(-c2ccccc2)c2c1C(c1cccnc1)N1C=C(S(=O)(=O)N3CCCCC3)C=CC1=N2` (configuration not stated): “inactive”; `Cc1cc(C)c(OCCCCN(C)Cc2ccccc2)c(C)c1`: “inactive”; `O=C(/C=C/c1ccc(O)c(O)c1)OC(Cc1ccc(O)c(O)c1)C(=O)O` (configuration not stated): “inactive”. Next, `COc1cc(NS(=O)(=O)c2ccc(N/C=C\C(=O)c3ccc(OC)c(OC)c3)cc2)nc(OC)n1`: 8.49 µM (active); `O=C(CSc1nnc2c3ccccc3c3ccccc3c2n1)Nc1ccccc1F`: 12 µM (active). Next, `COc1ccc2c(c1)sc1nc(=O)ccn12`: “inactive”. For `Cn1c(=O)cc2c3c(c(N4CCCCC4)ccc31)C(=O)c1ccccc1-2`, the Potency is 3.79 µM (active).

With `COc1cc(N(C(C)=O)c2ccc(O)c(C(=O)O)c2)c2ncccc2c1`, the Potency was 8.49 µM (active). As for `COc1ccc(C(=O)CC(=O)Nc2ccc([N+](=O)[O-])cc2)cc1`, the entry is “inactive”. Next, `COc1cc(N=c2oc3c(C)ncc(CO)c3cc2C(N)=O)cc(OC)c1OC`: 4.78 µM (active); `CC(C)N=c1cc2n(-c3ccc(Cl)cc3)c3ccccc3nc-2cc1Nc1ccc(Cl)cc1`: 3.38 µM (active). As for `N#C/C(=C\c1ccc(OC(=O)c2ccc(Cl)s2)cc1)c1nc2ccccc2[nH]1`, the entry is “inactive”; as for `CC1=CC(C)(C)Nc2ccc(OC(=O)CN3C(=O)c4ccccc4C3=O)cc21`, “inactive”.

Take `O=C(NCCCO)c1ccc2nc(-c3ccco3)c(-c3ccco3)nc2c1`: the Potency is 5.36 µM (active).

Consider `CCC(C)C(CO)NC(=O)/C=C/[C@H]1O[C@@H](n2cnc3c(NC(=O)c4ccccc4)ncnc32)[C@H](O)[C@@H]1O` (some centres not stated), for which the Potency result is “inactive”. As for `O=C(O)c1ccccc1-c1ccccc1C(=O)Nc1ccc2oc(=O)c3ccccc3c2c1`, the figure is 12 µM (active). On to `COC(=O)c1ccccc1NC1=C/C(=N\S(=O)(=O)c2cccs2)c2ccccc2C1=O`, for which the Potency was 1.69 µM (active). With `NC(=O)C1CCN(c2oc(-c3cccs3)nc2S(=O)(=O)c2ccc(Br)cc2)CC1`, the Potency result was “inactive”. As for `Cc1c(C(=O)/C=C/N(C)C)nnn1-c1ccc(Cl)cc1Cl`, the entry is “inactive”.

Turning to `O=C(O)c1ccc2c(c1)C(=O)N(c1ccc(/C=C/C(=O)c3ccccc3)cc1)C2=O`, the Potency entry was “inactive”. For the molecule `Cc1csc(NC(=O)CSc2ccc(-c3ccccn3)nn2)n1`, the Potency was 4.26 µM (active). As for `COc1ccc(/C=C(/C#N)C(=O)Nc2ccc(O)cc2)cc1C(=O)O`, the figure is 6.75 µM (active).

Take `CCCCOC(=O)CCCc1ccc([N+](=O)[O-])cc1[N+](=O)[O-]`: the Potency result is “inactive”.

On to `CCOC(=O)N1CCN(S(=O)(=O)c2ccc(C(=O)NNc3nc4c(C)cc(C)cc4s3)cc2)CC1`, for which the Potency result was “inactive”.

Consider `Cc1cccc(-n2c(O)c(C=Nc3ccccc3)c3ccccc3c2=O)n1`, for which the Potency entry was “inactive”.

Turning to `Cc1cc(=O)n2nc(N3CCCC(C(=O)Nc4ccc(C)c(C)c4)C3)sc2n1` (configuration not stated), the Potency result is “inactive”. As for `CC12CC3(C)CC(C)(C1)CC(C(=O)NC(=S)N1CCOCC1)(C2)C3`, the entry is “inactive”; as for `O=C(CSc1ccc2nnc(-c3ccccn3)n2n1)Nc1ccccc1C(F)(F)F`, 10.7 µM (active); as for `CN(C)c1ccc(N=c2sc3ccccc3n2C)cc1`, 7.57 µM (active). In the case of `CC(=O)Nc1ccc2nc(C3CC3)n(Cc3ccc(Cl)cc3)c(=O)c2c1`, the Potency result is “inactive”. Next, `c1ccc(-c2ccc(C3=Nn4c(nnc4-c4cc(-c5ccccc5)n[nH]4)SC3)cc2)cc1`: “inactive”; `O=C(NCCCNC1CCCCC1)c1ccc(/C=N/O)nc1`: 13.5 µM (active); `Cc1cc(C)c2nc(SCC(=O)N(C)C3CCS(=O)(=O)C3)cc(C)c2c1` (configuration not stated): “inactive”. Regarding `O=C(O)CCc1c2ccc(=O)c(O)c-2oc2c(O)c(O)ccc12`, the Potency was 16.9 µM (active). Next, `C#Cc1cccc(NC(=O)CSc2nnc(-c3ccc(C(F)(F)F)cn3)o2)c1`: 15.1 µM (active); `O=C1C=C(Nc2ccccc2)C(=O)c2ccccc21`: 4.26 µM (active).

Take `COc1ccc2nc(NC(=S)NC(=O)c3ccco3)sc2c1`: the Potency result is “inactive”. Next, `COc1ccccc1N1CCN(/N=C/C=C\c2ccccc2[N+](=O)[O-])CC1`: 15.1 µM (active).

In the case of `O=C(/C=C/c1ccccc1)Oc1ccc(C(=S)N2CCOCC2)cc1`, the Potency is 0.239 µM (active). As for `Cc1ccc(O)c(C(=O)c2cnc3c(c2)c(-c2ccc(F)cc2)c(C#N)c(=O)n3C)c1`, the Potency entry was “inactive”. Next, `Cc1c(CCO)c(=O)n(-c2ccccc2)n1S(=O)(=O)c1c(Cl)cc(Cl)cc1Cl`: “inactive”; `CCS(=O)(=O)N1CCC(C(=O)Oc2ccc(Cl)cc2)CC1`: “inactive”; `COc1ccc(N2CCN(C(c3ccco3)c3sc4nc(C)nn4c3O)CC2)cc1` (configuration not stated): “inactive”. As for `Cc1coc2c(C)c3oc(=O)c(CCC(=O)N4CCC(C(=O)NCCCC(=O)O)(c5ccccc5)CC4)c(C)c3cc12`, the figure is 15.1 µM (active). Turning to `COC(=O)c1cc2c(ccc3ccccc32)oc1=O`, the Potency is 12 µM (active). On to `COc1ccc(N=C2SC(C(=O)N3CCN(c4ccc([N+](=O)[O-])cc4)CC3)CC(=O)N2C)cc1` (configuration not stated), for which the Potency result is “inactive”.

In the case of `CCCC[C@@]1(C2CCCC2)Cc2cc(OCC(=O)O)c(Cl)c(Cl)c2C1=O`, the Potency entry is “inactive”. Next, `Cc1cccc(C#Cc2ccccc2)n1`: “inactive”; `O=C1c2cccc(Sc3ccccc3)c2C(=O)c2c(Sc3ccccc3)cccc21`: 3.79 µM (active); `Cc1cc(C)cc(COc2ccc3c(C)c(CC(=O)O)c(=O)oc3c2C)c1`: “inactive”.

Consider `O=C(CCS(=O)(=O)c1ccc(F)cc1)Nc1nc(-c2ccccn2)cs1`, for which the Potency was 8.49 µM (active).

As to `Cc1ccc(-c2nc3ccccc3s2)cc1NC(=S)NC(=O)/C=C/c1ccco1`, the Potency entry was “inactive”.
